# From PubChem BioAssay (NCATS)
# Values without a mark were called inactive. Inconclusive results are not listed. Where a call stands in place of a potency, no number is given. The source made the active and inactive calls. Calls come from the whole dose curve; as a rule, active = well fitted curve in the direction sought with a large enough effect; inconclusive = small, poorly fitted or top-dose-only effect, or another doubt; inactive = no such curve, though single readings can be large; an effect the other way counts as inactive or inconclusive.
# What was measured:
# [1] = molecular target: Glutathione peroxidase 1 (Homo sapiens) (UniProt P07203); assay: Primary qHTS Assay for Inhibitors of Recombinant Selenoprotein Glutathione Peroxidase 1 (GPX1) (AID 1845191); note: nearly all actives have a fitted effect of over 65% in size
# In short: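 GR-coupled assay: compounds preincubated 30 min at room temperature with GPX1, then reaction started with CHP; final 10 nM GPX1, 1 mM GSH, 0.5 mM CHP, 0.5 mM NADPH, 100 nM GR, 0.01% BSA, pH 7.5 Tris buffer. NADPH fluorescence (340/450 nm) read at 0 and 15 min.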
# [2] = molecular target: Phospholipid hydroperoxide glutathione peroxidase GPX4 (Homo sapiens) (UniProt P36969); assay: Primary qHTS Assay for Inhibitors of Recombinant Selenoprotein Glutathione Peroxidase 4 (GPX4) (AID 1845192); note: nearly all actives have a fitted effect of over 65% in size; for activity change, negative = inhibition: series mostly up to about 50 µM
# In short: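 GR-coupled assay: recombinant GPX4 preincubated 30 min with compound at room temperature; final 200 nM GPX4, 1 mM GSH, 0.5 mM cumene hydroperoxide, 0.5 mM NADPH, 100 nM GR, 0.01% BSA, pH 7.5 Tris. NADPH fluorescence (340/450 nm) read at 0 and 15 min.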
# [3] = molecular target: Luciferin 4-monooxygenase (Photinus pyralis) (UniProt P08659); assay: Primary firefly luciferase (FLuc) qHTS assay for identification of artifact compounds. (AID 1845220); note: nearly all actives have a fitted effect of over 60% in size; for activity change, negative = inhibition: series mostly up to about 54 µM
# In short: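 Enzymatic FLuc inhibition assay: compounds pre-exposed to luciferin/ATP (10 uM each) for 15 min, then purified P. pyralis enzyme at 10 nM added. Read-out: luminescence at 5 min.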
# [4] = Primary fluorescence-based thiol-reactive (MSTI) qHTS assay for identification of artifact compounds. (AID 1845221); note: nearly all actives have a fitted effect of over 65% in size; note: potency is the fitted concentration of half-maximal effect;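 for activity change, negative = thiol reactive: series mostly up to about 54 µM; thiol-reactive compounds lower the probe fluorescence signal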
# In short: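 Reactivity toward the thiol probe MSTI (4 uM) is scored by fluorescence at Ex/Em 525/598 nm after 1 h at room temperature. Acetyl-MSTI and MSTI define the activity scale.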
# [5] = test system: Nanoluciferase (engineered Oplophorus gracilirostris luciferase); assay: Primary Nanoluciferase (NLuc) qHTS assay for identification of artifact compounds. (AID 1845222);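 note: NLuc secreted into diluted conditioned medium of S16 cells; series mostly up to about 54 µM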
# In short: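 S16 cell supernatant NLuc, 1:55; cpds qHTS; 15 min RT dark; Nano-Glo substrate 1:100, 5 min; luminescence; Hill fit of % inhibition.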
# [6] = Primary redox qHTS assay for identification of artifact compounds. (AID 1845223)
# In short: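 Amplex Red (25 uM) and HRP (250 mU/mL) in HBSS, with compounds for 15 min, then 250 uM DTT for 30 min, room temperature, dark. Fluorescence 525/598 nm read; normalized to DMSO and 10 uM DA3003; Hill fit.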
# Sequence of Phospholipid hydroperoxide glutathione peroxidase GPX4 (Homo sapiens) (P36969 whole entry, looked up): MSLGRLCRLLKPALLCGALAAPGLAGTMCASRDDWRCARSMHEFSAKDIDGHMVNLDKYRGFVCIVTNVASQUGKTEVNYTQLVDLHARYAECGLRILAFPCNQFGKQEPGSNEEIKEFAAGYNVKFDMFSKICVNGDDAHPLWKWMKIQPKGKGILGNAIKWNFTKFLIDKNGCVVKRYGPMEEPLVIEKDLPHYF
# Sequence of Glutathione peroxidase 1 (Homo sapiens) (P07203 whole entry, looked up): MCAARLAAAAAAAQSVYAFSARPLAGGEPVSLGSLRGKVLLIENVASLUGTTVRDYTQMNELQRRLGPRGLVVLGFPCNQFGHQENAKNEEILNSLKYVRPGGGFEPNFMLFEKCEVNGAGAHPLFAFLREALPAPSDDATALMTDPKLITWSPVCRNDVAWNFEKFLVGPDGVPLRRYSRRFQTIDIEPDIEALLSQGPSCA
Compound,Potency [1],Potency [2],Potency [3],Potency [4],Potency [5],"activity change, negative = inhibition [3]","activity change, negative = thiol reactive [4]","activity, negative = inhibition [5]",outcome [3],Potency [6]
CCC(C)/C=C(C)/C=C/C1=CC2=C(Cl)C(=O)C(C)(OC(C)=O)C(=O)C2=CN1C(CC(=O)O)C(=O)O (centres undefined),inactive,inactive,inactive,0.733 µM (active),inactive,–,–,–,–,–
CC1(C)C=Cc2c(ccc3c2[N+]([O-])=C2C3(O)CC34NC(=O)C5(CCCN5C3=O)CC4C2(C)C)O1 (centres undefined),inactive,inactive,inactive,4.12 µM (active),inactive,–,–,–,–,–
C=C1CC[C@@]2(OC1)O[C@H]1CC3[C@@H]4CC=C5C[C@@H](O)C[C@@H](O[C@@H]6OC[C@H](O)[C@H](O)[C@H]6O[C@@H]6O[C@@H](C)[C@H](O)[C@@H](O)[C@H]6O)[C@]5(C)C4CC[C@]3(C)[C@H]1[C@@H]2C (some centres undefined),inactive,inactive,inactive,inactive,inactive,–,–,–,–,–
CC(C)CC[C@@H](O)[C@](C)(O)[C@H]1CC[C@@]2(O)C3=CC(=O)[C@@H]4C[C@@H](O)[C@@H](O)C[C@]4(C)[C@H]3CC[C@]12C,inactive,inactive,inactive,inactive,inactive,–,–,–,–,–
CNc1nc(C)nc(N[C@H]2CCC[C@@H](C(=O)NCc3ccc(C#N)cc3C(F)(F)F)C2)n1,inactive,inactive,inactive,inactive,inactive,–,–,–,–,–
CC(C)=CCC[C@](C)(O[C@@H]1O[C@H](CO[C@@H]2O[C@@H](CO)[C@H](O)[C@H]2O[C@@H]2OC[C@@H](O)[C@H](O)[C@H]2O)[C@@H](O)[C@H](O)[C@H]1O)[C@H]1CC[C@]2(C)[C@@H]1[C@H](O)CC1[C@@]3(C)CC[C@H](O[C@@H]4O[C@H](CO)[C@@H](O)[C@H](O)[C@H]4O[C@@H]4O[C@H](CO)[C@@H](O)[C@H](O)[C@H]4O)C(C)(C)C3CC[C@]12C (some centres undefined),inactive,inactive,–,–,–,0.984% [at 11.6 µM],132% [at 11.5 µM],0% [at 11.6 µM],–,–
CCCC1=CC2=C(CO1)C(=O)C(C)(O)C(OC(=O)c1c(C)cc(OC)cc1O)C2 (centres undefined),inactive,inactive,inactive,inactive,inactive,–,–,–,–,–
CCC(C)/C=C(C)/C=C/C(=O)C1CCC(O)C(C)(O)C1=O (centres undefined),inactive,inactive,inactive,23.8 µM (active),inactive,–,–,–,–,–
C=CC(C)(C)C12Nc3c(ccc4c3OC(C)(C)C=C4)C1(O)CC1C(=O)N3CCCC3C(=O)N12 (centres undefined),inactive,inactive,inactive,inactive,inactive,–,–,–,–,–
COc1cccc(CN(C(=O)CC(C)(C)C)C2CC(C(=O)N3CCNCC3)N(Cc3ccc4c(c3)OCO4)C2)c1 (centres undefined),inactive,inactive,inactive,inactive,inactive,–,–,–,–,–
C=CC(C)(O)CC/C=C(\C)C(=O)O[C@@H]1[C@@H](O)[C@H](OC(C)(C=C)CC/C=C(\C)C(=O)O)O[C@H](CO)[C@H]1OC(=O)/C(C)=C/CCC(C)(O)C=C (some centres undefined),inactive,inactive,inactive,inactive,inactive,–,–,–,–,–
C[C@@H]1O[C@@H](O[C@@H]2\C=C/C=C\C=C/C=C\C[C@H](C)OC(=O)/C=C\[C@H]3O[C@@H]3C[C@H](O)C[C@]3(O)C[C@@H](O)[C@@H](C(=O)O)[C@H](C2)O3)[C@H](O)[C@H](N)[C@@H]1O,inactive,inactive,inactive,inactive,inactive,–,–,–,–,–
C[C@H](O)C(O)(C(=O)OCc1ccccc1NC(=O)CCC(N)C(=O)O)[C@H](C)O (some centres undefined),inactive,inactive,inactive,inactive,inactive,–,–,–,–,–
C=C1CC[C@]2(C(=O)O[C@@H]3O[C@H](CO)[C@@H](O)[C@H](O)[C@H]3O)CC[C@]3(C)C(=CCC4[C@@]5(C)C[C@H](O)[C@@H](O[C@@H]6O[C@H](C(=O)O)[C@@H](O)[C@H](O)[C@H]6O)[C@](C)(C=O)C5CC[C@]43C)C2C1 (some centres undefined),inactive,inactive,–,–,–,–,113% [at 11.5 µM],1.82% [at 11.6 µM],inactive [at 11.6 µM],–
C=C1CCC2C(C)(C)CC(O)CC2(C)C1CCC(C)CCOC(=O)CCC(=O)O (centres undefined),inactive,inactive,inactive,inactive,inactive,–,–,–,–,–
CC1(C)CC[C@]2(C(=O)O)CC[C@]3(C)C(=CCC4[C@@]5(C)C[C@H](O)[C@H](O[C@@H]6O[C@H](CO)[C@@H](O)[C@H](O)[C@H]6O)[C@@](C)(CO)C5[C@H](O)C[C@]43C)[C@@H]2C1 (some centres undefined),inactive,inactive,inactive,inactive,inactive,–,–,–,–,–
C/C=C/C=C/C(O)=C1/C(=O)[C@]2(C)C(=O)[C@@](C)(O)[C@H]1[C@H]([C@@]1(C)OC(=O)C(C)=C1O)[C@H]2C(=O)CC/C=C/C,inactive,inactive,inactive,4.12 µM (active),inactive,–,–,–,–,–
O=C(OC[C@H]1O[C@H](O[C@]2(CO)O[C@H](CO)[C@@H](O)[C@@H]2O)[C@H](O)[C@@H](O)[C@@H]1O)c1ccc(O)cc1,inactive,inactive,inactive,inactive,inactive,–,–,–,–,inactive
CC1(O)CCC2C(C3C1CCC3(C)O)C2(C)C (centres undefined),inactive,inactive,inactive,inactive,inactive,–,–,–,–,inactive
COc1cc(Cc2cnc(N)nc2N)c(C(C)C)cc1OC,inactive,inactive,inactive,inactive,inactive,–,–,–,–,inactive
Cc1ccccc1-c1cc(N2CCN(C)CC2)ncc1N(C)C(=O)C(C)(C)c1cc(C(F)(F)F)cc(C(F)(F)F)c1,inactive,inactive,inactive,inactive,inactive,–,–,–,–,inactive
